Screening data deposited in PubChem by National Center for Advancing Translational Sciences (NCATS).
PLK1 PBD block = inhibitors of human PLK1 polo-box domain binding; P53350; Plk1 PBD binding of FITC phosphopeptide, fluorescence polarization; Potency, µM, without a hit: max response, negative = inhibition, usual class: inhibitors; actives 2.8% (n = 360,000); AID 720504; note: series mostly up to about 57 µM; nearly all actives have a fitted effect of over 65% in size
Target sequence (P53350 whole entry, looked up, the tested form may be a part): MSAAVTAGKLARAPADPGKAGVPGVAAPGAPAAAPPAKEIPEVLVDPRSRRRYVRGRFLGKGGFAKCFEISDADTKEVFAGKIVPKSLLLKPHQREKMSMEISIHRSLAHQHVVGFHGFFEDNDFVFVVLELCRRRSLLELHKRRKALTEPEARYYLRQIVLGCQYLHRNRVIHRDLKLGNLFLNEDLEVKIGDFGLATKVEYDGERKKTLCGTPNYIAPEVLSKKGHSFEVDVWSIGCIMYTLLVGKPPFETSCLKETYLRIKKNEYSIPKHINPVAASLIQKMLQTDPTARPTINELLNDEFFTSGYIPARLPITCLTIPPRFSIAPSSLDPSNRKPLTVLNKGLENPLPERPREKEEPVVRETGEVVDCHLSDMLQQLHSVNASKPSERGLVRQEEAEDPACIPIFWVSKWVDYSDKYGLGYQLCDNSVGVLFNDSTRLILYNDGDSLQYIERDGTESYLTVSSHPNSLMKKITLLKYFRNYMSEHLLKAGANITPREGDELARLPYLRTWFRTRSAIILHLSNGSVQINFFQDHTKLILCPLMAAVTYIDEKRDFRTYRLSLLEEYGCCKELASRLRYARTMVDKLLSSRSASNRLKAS
TDP1 cell noCPT = qHTS for Inhibitors of human tyrosyl-DNA phosphodiesterase 1 (TDP1): qHTS in cells in absence of CPT | DT40 Tdp1-/- hTDP1 cells, no CPT, ATP luminescence, 48 h | Potency, µM (highest dose often 46.2 µM), without a hit: at the highest dose activity change, negative = growth inhibition, most hits filed as inhibitors | actives 15% (n = 420,000); note: nearly all actives have a fitted effect of over 55% in size
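Luminescent ATP content (CellTiter-Glo) served as the growth readout. Knockout chicken DT40 cells expressing human TDP1 were exposed to compounds without camptothecin for a minimum 48 hr at 37 °C.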
DT40 TDP1 CPT = growth inhibition of DT40 Tdp1-/-;hTDP1 cells with camptothecin (screen for TDP1 inhibitors) | chicken DT40 Tdp1-/-;hTDP1 cells + 20 nM CPT, ATP luminescence, 48 h | AID 686979 | actives 12% (n = 420,000) | Potency, µM (titrated, usually from 46.2 µM), for the others: at the highest dose activity change, negative = growth inhibition, actives largely listed as inhibitors; note: nearly all actives have a fitted effect of over 55% in size
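Cell growth measured by CellTiter-Glo luminescence after a minimum 48 h, 37 C compound exposure with 20 nM CPT in Tdp1-knockout DT40 cells stably expressing hTDP1, seeded 400/well; qHTS titration format.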
VDR inh = blocks the human vitamin D receptor | Potency, µM, for inactives: max response, negative = inhibition, actives largely listed as inhibitors | VDR-SRC2-3 peptide fluorescence polarization, 2 h | P11473 | actives 0.93% (n = 400,000)
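Signal is fluorescence polarization, reporting how far test compounds block the interaction of VDR with the SRC2-3 coregulator peptide after a 2 h room-temperature incubation.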
KAT2A inh = blocks human GCN5L2 histone acetyltransferase. Q92830. GCN5L2 HAT assay, ThioGlo1 CoA-SH fluorescence. Potency, µM (highest dose often 58.9 µM), for the others: at the highest dose activity change, negative = inhibition, hits mostly inhibitors. actives 0.21% (n = 390,000)
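Free CoA generated was detected with ThioGlo1 (50uM) fluorescence at Ex340nm/Em540nm, read immediately and after 20 min at room temperature. Enzyme, 20 nM in HEPES pH 7.5 buffer, saw compounds 15 min before adding 75uM H3(1-25) peptide and 70uM acetyl-CoA.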
TDP1 block = blocks human tyrosyl-DNA phosphodiesterase 1; AID 485290; Q9NUW8; actives 0.28% (n = 350,000); Potency, µM (doses to about 130 µM), inactives show top-dose activity change, negative = inhibition, usual class: inhibitors; recombinant TDP1, AlphaScreen DNA substrate cleavage; note: nearly all actives have a fitted effect of over 40% in size
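Signal: AlphaScreen proximity between streptavidin donor and anti-FITC acceptor beads on intact substrate. Reaction: Tdp1 1 nM, substrate 15 nM final, 5 min RT after 15 min compound preincubation.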
Starred values were filed as active, the others as inactive; [ ] = remark or other dose. An excerpt weighted towards active compounds, which were near 18% of everything screened. Calls come from the whole dose curve; as a rule, active = well fitted curve in the direction sought with a large enough effect; inconclusive = small, poorly fitted or top-dose-only effect, or another doubt; inactive = no such curve, though single readings can be large; an effect the other way counts as inactive or inconclusive. % is set by controls: 0 for no effect and ±100 for the full control effect; potency is the fitted concentration of half-maximal effect.

For O=C(Nc1ccccc1C(=O)NCc1ccccc1)c1ccccc1Br the results were PLK1 PBD block 3%, TDP1 cell noCPT inconclusive, DT40 TDP1 CPT 23µM*, VDR inh -3%, KAT2A inh -7% and TDP1 block -3%.
CCOc1ccccc1N(CC(=O)NC1CCCC1)C(=O)CNC(=O)c1cccs1 was read as PLK1 PBD block -4%, TDP1 cell noCPT 2%, DT40 TDP1 CPT 3%, VDR inh -13%, KAT2A inh -5% and TDP1 block 10%.
For Cc1ccc(-c2nnc(N3CCCCC3)c3ccccc23)cc1 the results were PLK1 PBD block 1%, TDP1 cell noCPT 23µM*, DT40 TDP1 CPT inconclusive, VDR inh -10% and KAT2A inh -3%.
Screening Cc1cccc(-c2noc(CN(C(=O)CCc3ccccc3)C(C)C)n2)c1 returned PLK1 PBD block -10%, TDP1 cell noCPT inconclusive, DT40 TDP1 CPT 29µM*, VDR inh 0%, KAT2A inh -5% and TDP1 block 0%.
For O=C(CN1CCCCC1)NNc1nc(-c2ccccc2)c2cc(Br)ccc2n1 the results were PLK1 PBD block -14%, TDP1 cell noCPT -8%, DT40 TDP1 CPT -6%, VDR inh 3%, KAT2A inh -4% and TDP1 block 3%.
Screening COc1ccc(-n2ncc(C(=O)N3CCN(c4ccccn4)CC3)c2C2CCN(C(=O)OC(C)(C)C)CC2)cc1 returned TDP1 cell noCPT 21µM*, DT40 TDP1 CPT inconclusive, VDR inh 16%, KAT2A inh 20% and TDP1 block -1%.
CC(CC(=O)Nc1ncc([N+](=O)[O-])s1)c1ccccc1 (stereo not given) was read as PLK1 PBD block inconclusive, TDP1 cell noCPT inconclusive, DT40 TDP1 CPT inconclusive, VDR inh 9%, KAT2A inh -1% and TDP1 block -8%.
COc1ccc(S(=O)(=O)N2CCCCC2c2cc(C(=O)N3CCOCC3)no2)cc1 (stereo not given) was read as PLK1 PBD block -4%, TDP1 cell noCPT -5% and DT40 TDP1 CPT -22%.
Screening COc1ccc(-c2oc3ccc(-c4cc(OC)c(OC)c(OC)c4)cc3c2-c2ccc(OC)nc2)cc1 returned PLK1 PBD block -1%, TDP1 cell noCPT 12µM*, DT40 TDP1 CPT 15µM*, VDR inh 8% and KAT2A inh -1%.
O=S(=O)(NCC(c1cccnc1)N1CCN(c2ccccc2F)CC1)c1cccs1 (stereo not given) was read as PLK1 PBD block 4%, TDP1 cell noCPT inconclusive, DT40 TDP1 CPT 15µM*, VDR inh 5%, KAT2A inh 3% and TDP1 block 7%.
Screening CCC(=O)c1cc(F)c(N2CCN(C(=O)Cc3ccccc3)CC2)cc1C returned PLK1 PBD block -12%, TDP1 cell noCPT 15µM*, DT40 TDP1 CPT 21µM*, VDR inh 1%, KAT2A inh -7% and TDP1 block -1%.
`COc1ccccc1NC(=O)N[C@@H](Cc1c[nH]c2ccccc12)C(=O)NN` gave PLK1 PBD block inconclusive, TDP1 cell noCPT inconclusive, DT40 TDP1 CPT -2%, VDR inh -10% and KAT2A inh -2%.
`COc1cccc(NC(=O)/C=C\c2ccc(Cl)cc2)c1` gave TDP1 cell noCPT inconclusive, DT40 TDP1 CPT 30µM*, VDR inh -7%, KAT2A inh -20% and TDP1 block 9%[56.1 µM].
`CCOc1ccc(NC(=O)C2CCCN(c3nnc(-n4c(C)ccc4C)s3)C2)cc1` (stereo not given) gave TDP1 cell noCPT inconclusive, DT40 TDP1 CPT inconclusive, VDR inh 10%, KAT2A inh 1% and TDP1 block 3%.
`CCOC(=O)Cn1nc(NC(=O)c2ccc(C(=O)OC)cc2)cc1C` gave PLK1 PBD block -10%, TDP1 cell noCPT inconclusive, DT40 TDP1 CPT inconclusive, VDR inh -4%, KAT2A inh -1% and TDP1 block 3%.
CCn1cc(C(=O)O)c(=O)c2cc(F)c(N3CCN(S(=O)(=O)c4ccc(NC(=O)OC)cc4)CC3)cc21 was read as PLK1 PBD block -7%, TDP1 cell noCPT 18µM*, DT40 TDP1 CPT 18µM*, VDR inh -29%, KAT2A inh -14% and TDP1 block inconclusive.
For CC(=O)c1ccc(N2CCN(S(=O)(=O)c3ccc4c(c3)CC(C)N4C(=O)C3CCC3)CC2)cc1 (stereo not given) the results were TDP1 cell noCPT 5.8µM*, DT40 TDP1 CPT 7.3µM*, VDR inh 11%, KAT2A inh -5% and TDP1 block 7%.
`CC(=O)O[C@]1(C(C)=O)CCC2C3C=C(C)C4=CC(=O)CC[C@]4(C)C3CC[C@@]21C` (stereo not given in full) gave PLK1 PBD block -5%, TDP1 cell noCPT 16µM*, DT40 TDP1 CPT 23µM*, VDR inh 13% and KAT2A inh -19%.
O=C(OCc1csc(-c2ccccc2)n1)c1ccccc1O was read as PLK1 PBD block 3%, TDP1 cell noCPT 5%, DT40 TDP1 CPT 16%, VDR inh -19%, KAT2A inh -6% and TDP1 block -5%.
C[C@@H]1C[C@@H](CC(=O)NCC2Cc3cccc(-c4ccncc4)c3O2)NC(=S)N1 (stereo not given in full) was read as TDP1 cell noCPT -19% and DT40 TDP1 CPT -24%.
CC1(C(=O)O)CCCN(C(=O)c2cccnc2Oc2ccccc2)C1 (stereo not given) was read as PLK1 PBD block 3%, TDP1 cell noCPT -4% and DT40 TDP1 CPT 0%.
Screening CCOc1ccc(-c2nnn(CCC#N)n2)cc1OC returned PLK1 PBD block 19µM*, TDP1 cell noCPT inconclusive, DT40 TDP1 CPT inconclusive, VDR inh inconclusive, KAT2A inh -4% and TDP1 block -3%.
CCc1cc(C(=O)Nc2cc(S(=O)(=O)N(CC)CC)ccc2N2CCOCC2)sc1C was read as PLK1 PBD block 2%, TDP1 cell noCPT inconclusive, DT40 TDP1 CPT 21µM*, VDR inh 5%, KAT2A inh -19% and TDP1 block -1%.
For CC1(C2CC2)NC(=O)N(CC(=O)Nc2ccc(Cl)c([N+](=O)[O-])c2)C1=O (stereo not given) the results were PLK1 PBD block 1%, TDP1 cell noCPT -5%, DT40 TDP1 CPT -10%, VDR inh -5%, KAT2A inh -6% and TDP1 block 0%[56.1 µM].
For CCCC(O)(c1ccc(Cl)cc1)C(CN1CCOCC1)c1ccccc1 (stereo not given) the results were PLK1 PBD block 3%, TDP1 cell noCPT inconclusive, DT40 TDP1 CPT inconclusive, VDR inh -15%, KAT2A inh -5% and TDP1 block -4%.
Screening COc1cccc(NC(=S)N2CCCN(Cc3ccc(F)cc3)C2)c1 returned PLK1 PBD block -19%, TDP1 cell noCPT 23µM*, DT40 TDP1 CPT -10%, VDR inh 6%, KAT2A inh -7% and TDP1 block 5%.
Screening Cc1c(C(=O)NCC(C)(C)N2CCOCC2)cnn1-c1ncc2c(n1)-c1ccccc1CCC2 returned TDP1 cell noCPT -4% and DT40 TDP1 CPT 8%.
`CC1(C(=O)Nc2ccc3c(c2)OCO3)CCN1Cc1ccccc1OC(F)F` (stereo not given) gave PLK1 PBD block 4%, TDP1 cell noCPT inconclusive and DT40 TDP1 CPT inconclusive.
